Compounds without any hit were thinned out: in the full panel of roughly 79,000, 15% have a hit. A number with no mark means an inactive call. Rule as the data show it: active = growth inhibition above about 70%; inactive = the rest.

This test can be described thus: NCI Yeast Anticancer Drug Screen. Data for the mec2-1 strain (AID 157). To be noted: S. cerevisiae mec2-1 strain, at 50.0 µM, hits give high values. As to the method:
Growth inhibition of yeast strains with defined genetic alterations is measured as a screen for potential anti-cancer activity. Selected strains with alterations in DNA damage repair or cell cycle control were exposed to compounds and growth inhibition was measured relative to vehicle treated controls. The strain used in this assay is mec2-1
On to `CCOC(=O)C(=CNC(=S)Nc1ccc(Cl)c(Cl)c1)C(=O)OCC`, for which the growth inhibition was 39.5%.

For the molecule `O=C(O)CCc1ccc2c(c1)CC1(Cc3ccccc3C1)C2`, the growth inhibition is 41.8%.

Take `COc1cc(NCCN=C(N)NC#N)c2ncccc2c1`: the growth inhibition is 4.75%.

In the case of `CCCCCNC(=O)c1csc(-c2csc(CCNC(C)=O)n2)n1`, the growth inhibition was 4.85%.

In the case of `O=[N+]([O-])c1ccc(N/N=C(/c2ccc3ccccc3c2)c2ccccc2F)c([N+](=O)[O-])c1`, the growth inhibition was -4.6%.

As to `Cc1cc2nc(CCC(=O)O)c(=O)[nH]c2cc1C`, the growth inhibition is -24.6%.

With `CCOC(=O)C(C)(C)Oc1ccc2c(-c3ccc(Cl)cc3)cc(=O)oc2c1`, the growth inhibition was -5.1%.

As for `CC(=O)OCC(OC(C)=O)C(OC(C)=O)C(OC(C)=O)c1cnn(-c2ccccc2)n1` (stereo not given), the growth inhibition was 12.7%.

Turning to `OCCCOCc1ccccc1`, the growth inhibition is 27.4%.

With `Cc1cc(C)c(N(C)C(=O)CCC(=O)O)c(Br)c1`, the growth inhibition is -3.05%.

Take `O=C(Nc1ccc(Cl)cc1Cl)C(=O)C(C(=O)c1ccncc1)C1OC(=O)c2ccccc21` (stereo not given): the growth inhibition is -38.3%.

As to `COc1ccccc1N(CN1C(=O)CCC1C(=O)O)C(C)=O` (stereo not given), the growth inhibition is 10.4%.

In the case of `CC1=C(C(=O)NN)CC/C1=N\N`, the growth inhibition is -18.8%.

`CCOC(=O)Nn1c(C)nnc1CC#N`: the growth inhibition is -2.4%.

As to `O=C(c1cc([N+](=O)[O-])cc([N+](=O)[O-])c1)N1CCCC1`, the growth inhibition was -20.7%.

For the molecule `CCOc1ccc(NC(=O)C2=C(C)NC(C)=C(C(=O)Nc3ccc(OCC)cc3)C2c2ccccc2)cc1`, the growth inhibition is -7.4%.

In the case of `CC(=O)/C=C/CCC(=O)/C=C/C(=O)OC(CCC(=O)/C=C/C(=O)O)CC(C)=O` (stereo not given), the growth inhibition is -30.4%.

In the case of `CC1=CC(C)(C)Nc2ccccc21`, the growth inhibition was -5.6%.

With `Cc1cn(-c2c(C)c(C)c(-n3c(C)ccc3C)c(C)c2C)cc1C`, the growth inhibition is -5.55%.

On to `O=C(c1cccc([N+](=O)[O-])c1)N1CCOCC1`, for which the growth inhibition was -10%.

Consider `Cc1ccc(N=C2N=C(N3CC(C)OC(C)C3)c3ccccc32)cc1` (stereo not given), for which the growth inhibition is -22.9%.

Regarding `Cc1ccc(N2C(=O)/C(=C/c3ccc(N(CCC#N)CCC#N)cc3)CC2(O)c2ccccc2)cc1` (stereo not given), the growth inhibition was -12.6%.

With `Cc1ccc(N=NC2=C3Sc4ccccc4N=C2N(c2ccc(Br)cc2)C(=S)N3c2ccc(Cl)cc2)cc1`, the growth inhibition was -3.35%.

For the molecule `C1C[OH+]CCNCC[OH+]CC[OH+]CCN1.[Cl-].[Pt+4]`, the growth inhibition was -29.2%.

As for `CCOC(=O)c1ccc(NC(=O)Nc2cc(Cl)ccc2OC)cc1`, the growth inhibition is 46.1%.

Take `CC(O)CSCC(C)O` (stereo not given): the growth inhibition is -4.2%.

In the case of `COc1cc(OC)c(/C=C2\N=C(C)N(Nc3nnc(NN4C(=O)/C(=C/c5c(OC)cc(OC)cc5OC)N=C4C)c4ccccc34)C2=O)c(OC)c1`, the growth inhibition is -2.25%.

For the molecule `Cc1ccc(S(=O)(=O)OCC(C)(C)CC#N)cc1`, the growth inhibition was 30.6%.

As for `NCCCc1ccc(C(=O)O)cc1`, the growth inhibition is 1.85%.

In the case of `O=C1/C(=N\O)C2CCC1C2` (stereo not given), the growth inhibition was 0.75%.

As for `CC1=CC(C)(C)N=C2SC(c3ccc(N)cc3)=NN12`, the growth inhibition was 1.7%.

On to `Nc1ccn(C2CC(F)C(CO)O2)c(=O)n1` (stereo not given), for which the growth inhibition is 11.2%.

For the molecule `CC(C)(C)/C=C/N=NNc1ccccc1C(=O)NC(C)(C)C`, the growth inhibition is 0.2%.

`COc1cc(NCC2COc3c(ccc(OC)c3OC)C2=O)c([N+](=O)[O-])cc1OC` (stereo not given): the growth inhibition was 20.2%.

For `COc1ccc(C(=CCC(C)C2CCC3[C@@H]4C(OC(C)=O)CC5CC(OC(C)=O)CC[C@]5(C)C4CC(OC(C)=O)[C@]23C)c2ccc(OC)cc2)cc1` (stereo not given in full), the growth inhibition was 1.4%.

Consider `CCOc1ccc(NC(=O)c2cccc(C(=O)Nc3ccc(OCC)cc3)c2)cc1`, for which the growth inhibition was -12.3%.

On to `CCOC(=O)c1ccc(-c2ccc(C(=O)OCC)cc2[N+](=O)[O-])c([N+](=O)[O-])c1`, for which the growth inhibition was 12.8%.

Take `CCN(CC)C(=S)N1CCCCC1`: the growth inhibition is -14.6%.

Regarding `COc1ccc(-c2oc3cc(OC)c(OC)c(OC)c3c(=O)c2O)cc1O`, the growth inhibition is 50.5%.

In the case of `CN(C)c1ccc(/C=C/C(=O)/C=C/c2ccc(N(C)C)cc2)cc1`, the growth inhibition was -2%.
